AmpC inh detg – inhibitors of E. coli AmpC beta-lactamase with detergent. AmpC hydrolysis of nitrocefin, absorbance 480 nm, 0.01% Triton. Potency, µM (top dose mostly 114 µM), hits mostly inhibitors. 370,000 tested, 0.041% active; further: nearly all actives have a fitted effect of over 25% in size
Target sequence (P00811 whole entry, looked up): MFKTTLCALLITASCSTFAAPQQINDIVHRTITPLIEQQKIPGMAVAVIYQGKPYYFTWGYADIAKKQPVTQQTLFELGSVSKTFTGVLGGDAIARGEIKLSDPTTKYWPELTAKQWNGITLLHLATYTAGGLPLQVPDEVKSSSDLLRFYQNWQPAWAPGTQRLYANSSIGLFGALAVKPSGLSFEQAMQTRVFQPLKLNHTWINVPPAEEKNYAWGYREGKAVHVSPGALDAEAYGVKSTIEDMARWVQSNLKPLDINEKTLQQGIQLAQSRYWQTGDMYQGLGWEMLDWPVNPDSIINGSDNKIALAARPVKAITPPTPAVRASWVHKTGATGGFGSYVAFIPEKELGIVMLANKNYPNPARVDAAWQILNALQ
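20 mM phosphate pH 7.0 + 0.01% (detergent screen) or 0.0001% Triton X-100; 5.3 nM AmpC reagent; cpd preinc 15 min RT; nitrocefin (800 uM stock) to start; A480 q20 s × 4 min; Activity was normalised to no-enzyme and no-compound control wells.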
AmpC inh no detg – blocks E. coli AmpC beta-lactamase in detergent-free assay; AmpC nitrocefin hydrolysis, absorbance 480 nm, 0.0001% Triton; Potency, µM (doses to about 57.1 µM), usual class: inhibitors; 330,000 tested, 0.52% active; further: nearly all actives have a fitted effect of over 20% in size
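AmpC (5.3 nM in the dispensed reagent) in 20 mM phosphate pH 7.0 with 0.01% (detergent screen) or 0.0001% Triton X-100 was preincubated with compounds for 15 min at room temperature. Nitrocefin was then added from an 800 uM solution, and hydrolysis was followed at 480 nm.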
Sm TGR inh – inhibitors of Schistosoma mansoni thioredoxin glutathione reductase | 360,000 tested, 3% active | Q962Y6 | Potency, µM (highest dose often 114 µM), usual class: inhibitors | purified TGR, DTNB reduction, TNB absorbance 405 nm; further: nearly all actives have a fitted effect of over 60% in size
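TGR 20 nM + NADPH 100 uM (dispensed conc.), cpd preinc 15 min RT; start with NADPH (500 uM addition) then DTNB (15 mM addition). Kinetic TNB absorbance, 405 nm filter. Four-parameter Hill fit across titration.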
A number is an active result; [ ] = another dose, or the depositor's remark. A selection: hits, their analogues and other compounds. The true share with any hit is near 3.3%. The call rests on the fitted dose curve; in most records, active means well fitted curve in the direction sought with a large enough effect; inconclusive means small, poorly fitted or top-dose-only effect, or another doubt; inactive means no such curve, though single readings can be large; an effect the other way counts as inactive or inconclusive.

Screening FC(F)(F)c1nc2ccccc2n2c(-c3ccc(Cl)cc3)nnc12 returned AmpC inh detg inconclusive, AmpC inh no detg inactive and Sm TGR inh inactive.
Screening O=C(CCN1CCOCC1)Nc1ccc(Br)cc1C(=O)c1ccccc1 returned AmpC inh detg inactive, AmpC inh no detg inactive and Sm TGR inh 25.1µM.
`Cc1c(NC(=O)C(C)Oc2ncnc3ccccc23)c(=O)n(-c2ccccc2)n1C` (stereo unspecified) gave AmpC inh detg inconclusive, AmpC inh no detg inactive and Sm TGR inh inactive.
Cc1ccc(NC(=O)CC2OC(=O)c3ccccc32)cc1S(=O)(=O)N1CCCCCC1 (stereo unspecified) was read as AmpC inh detg inconclusive, AmpC inh no detg inactive and Sm TGR inh 25µM.
Screening CCN(CC(=O)Nc1c(F)cccc1F)C(=O)CCNC(=O)c1ccccc1OC returned AmpC inh detg inconclusive, AmpC inh no detg inactive and Sm TGR inh inactive.
For O=C(CC1OC(=O)c2ccccc21)Nc1ccc(Cl)c(S(=O)(=O)N2CCCCC2)c1 (stereo unspecified) the results were AmpC inh detg inconclusive, AmpC inh no detg inactive and Sm TGR inh inactive.
`CCOc1ccc(-c2nonc2NC(=O)c2oc3c(C)c(C)ccc3c2C)cc1OCC` gave AmpC inh detg inactive and Sm TGR inh inactive.
`CCOC(=O)N1CCN(C(=O)Cc2ccc(Cl)cc2)CC1` gave AmpC inh detg inconclusive, AmpC inh no detg inactive and Sm TGR inh inactive.
`Cc1c(C(=O)N2CCOCC2)sc(NC(=O)c2ccc([N+](=O)[O-])cc2)c1C#N` gave AmpC inh detg inactive, AmpC inh no detg inactive and Sm TGR inh inactive.
CC(C)N(CCn1c(SCC(=O)Nc2cccnc2Cl)nc2ccccc2c1=O)C(C)C was read as AmpC inh detg inconclusive, AmpC inh no detg inactive and Sm TGR inh inactive.
COC(=O)Cn1cc([N+](=O)[O-])nc1C was read as AmpC inh detg inconclusive, AmpC inh no detg inactive and Sm TGR inh inactive.
CCCn1c(CCC(=O)O)ccc1-c1ccc(F)cc1 was read as AmpC inh detg inactive, AmpC inh no detg inactive and Sm TGR inh inconclusive.
Oc1ccc2ccccc2c1CN1CCN(c2ccccc2)CC1 was read as AmpC inh detg inactive, AmpC inh no detg inactive and Sm TGR inh 2.82µM.
CCCCNC(=O)Oc1cc(CCl)on1 was read as AmpC inh detg inconclusive, AmpC inh no detg inactive and Sm TGR inh inactive.
For CCCC(=O)Nc1nc(-c2ccc3c(c2)OCCO3)cs1 the results were AmpC inh detg inconclusive, AmpC inh no detg 11.2µM and Sm TGR inh inactive.
For COc1ccc(C2/C(=C(/O)c3ccc(C)cc3)C(=O)C(=O)N2CCCN2CCOCC2)cc1 (stereo unspecified) the results were AmpC inh detg inconclusive, AmpC inh no detg inactive and Sm TGR inh 44.7µM.
For CCOC(=O)c1cnc2ccc(C)cc2c1NCCc1ccc(OC)c(OC)c1 the results were AmpC inh detg inactive and Sm TGR inh inactive.
For O=[N+]([O-])/C(C=Nc1ccccc1O)=C\Nc1ccccc1O the results were AmpC inh detg inactive, AmpC inh no detg inactive and Sm TGR inh inconclusive.
For Cc1cc(N2C(=O)CC(N3CCN(c4ccc(C(=O)c5cccs5)cc4)CC3)C2=O)no1 (stereo unspecified) the results were AmpC inh detg inactive, AmpC inh no detg 0.501µM and Sm TGR inh inconclusive.
Screening COc1cccc(NC(=O)c2ccc(-c3ccc([N+](=O)[O-])cc3)o2)c1 returned AmpC inh detg inactive, AmpC inh no detg 17.8µM and Sm TGR inh 25.1µM.
`c1ccc(-c2nnc(-c3ccccc3)o2)cc1` gave AmpC inh detg inconclusive, AmpC inh no detg inactive and Sm TGR inh inactive.
Cn1cc(CNC(=O)C2CCC(=O)N(Cc3cccc(C(F)(F)F)c3)C2)cn1 (stereo unspecified) was read as AmpC inh detg inactive, AmpC inh no detg inactive and Sm TGR inh inactive.
`CNc1c([N+](=O)[O-])cnn1-c1cccc(Cl)n1` gave AmpC inh detg inactive and AmpC inh no detg inactive.
`Cc1ccc(CNC(=O)C2CCC(=O)N(CCc3ccccc3)C2)s1` (stereo unspecified) gave AmpC inh detg inactive, AmpC inh no detg inactive and Sm TGR inh inactive.
COC(=O)N1C(=O)[C@@](Cc2ccccc2)(c2ccccc2)N1C(=O)OC was read as AmpC inh detg inactive, AmpC inh no detg inactive and Sm TGR inh 3.5µM.
Screening Cc1ccc(CNC(=O)C2CN(S(C)(=O)=O)c3cc(Cl)ccc3O2)cc1 (stereo unspecified) returned AmpC inh detg inactive, AmpC inh no detg inactive and Sm TGR inh inactive.
For Cc1ccc(CNC(=O)CCC2CCCN(Cc3ccc4cccc(F)c4n3)C2)o1 (stereo unspecified) the results were AmpC inh detg inactive, AmpC inh no detg inactive and Sm TGR inh 39.8µM.
`O=C(CSc1ccc2nnc(-c3cccnc3)n2n1)N1CCc2ccccc21` gave AmpC inh detg inconclusive, AmpC inh no detg inactive and Sm TGR inh inactive.
`CCc1nn2c(-c3ccccc3OC)ccnc2c1-c1ccc(F)cc1` gave AmpC inh detg inactive and Sm TGR inh inactive.
Screening O=C(N/C=C/c1ccco1)NCc1ccccc1 returned AmpC inh detg inactive, AmpC inh no detg inactive and Sm TGR inh 25.1µM.
For Cc1cc(NC(=O)COc2coc(CN3CCN(c4ccccc4F)CC3)cc2=O)no1 the results were AmpC inh detg inactive, AmpC inh no detg inactive and Sm TGR inh inactive.
`O=C(COC(=O)c1ccccc1Nc1ccccc1)Nc1ccccc1` gave AmpC inh detg inconclusive, AmpC inh no detg 7.08µM and Sm TGR inh inactive.
`COc1ccc(C(=O)NNc2ncnc3c2cnn3-c2ccccc2)cc1` gave AmpC inh detg inactive and Sm TGR inh inactive.
Screening O=C(O)CCc1ccc(-c2ccc(Br)cc2)n1NC(=O)c1ccc([N+](=O)[O-])cc1 returned AmpC inh detg inactive, AmpC inh no detg inactive and Sm TGR inh 45µM.
Screening COC(=O)c1cccc(NC(=O)Nc2ccc(Cl)cc2)c1 returned AmpC inh detg inactive, AmpC inh no detg inactive and Sm TGR inh inactive.
For Cc1csc(=O)n1CC(=O)OCC(=O)NC(C)c1ccc(F)cc1 (stereo unspecified) the results were AmpC inh detg inactive, AmpC inh no detg inactive and Sm TGR inh inactive.
`Oc1ccc2ccccc2c1CNc1ccc(Br)cc1` gave AmpC inh detg inactive, AmpC inh no detg inconclusive and Sm TGR inh 0.631µM.
Screening CCc1nnc(NS(=O)(=O)c2ccc(NC(=O)/C=C/c3ccccc3Cl)cc2)s1 returned AmpC inh detg inactive and AmpC inh no detg inactive.
Screening Cc1ccc(-c2nn(-c3ccccc3)cc2C=O)o1 returned AmpC inh detg inactive, AmpC inh no detg inactive and Sm TGR inh 12.6µM.
`CCOc1ccc(N(CC(=O)Nc2ccccc2C(=O)NCc2ccco2)S(C)(=O)=O)cc1` gave AmpC inh detg inconclusive, AmpC inh no detg inactive and Sm TGR inh inactive.
CCOC(=O)Nc1ccc(NS(=O)(=O)c2ccc(C)cc2)cc1 was read as AmpC inh detg inactive, AmpC inh no detg inactive and Sm TGR inh inactive.
CC(=O)Nc1cccc(N=NN2CCCCC2)c1 was read as AmpC inh detg inactive and AmpC inh no detg inactive.

From PubChem
